Compound activity from PubChem.
A selection follows.
aSyn 5UTR act – Activators via SNCA 5'UTR binding, MLPCN | alpha-synuclein 5'UTR reporter, activators screen | activity score, % (tested at 7.5 µM), hits read low | 300,000 compounds, 7.1% hits; in the data active = activity score below about -60%
* marks the source's active call; other numbers are inactive results.

SMILES	aSyn 5UTR act
COc1ccccc1CC(=O)c1ccc(OCc2ccccc2)cc1	-73.2*
CC(=O)c1c(C)[nH]c(C(=O)OCc2ccccc2F)c1C	-100.7*
Cc1ccc2c(CC(=O)Nc3nc(C)cs3)coc2c1	-70.3*
CC(=O)Cc1nsc(Nc2ccc(C)cc2)n1	-92.6*
COc1ccccc1C(=O)N=c1sc2c(C)ccc(OC)c2n1C	-80.3*
Cc1ccc2c(Cl)c(C(=O)NCC3CCCO3)sc2c1 (stereo not drawn)	-137.3*
Cc1ccc(C)c(OCc2cc(C(=O)N3CCOCC3)no2)c1	-97.2*
CCn1c(O)c(/C=C2\C=Nc3ccccc32)sc1=O	-244.7*
NC(=O)c1cc(-c2csc(-c3cccnc3)n2)ccc1O	-102.5*
CCCN1CCC(=O)N([C@H](CSc2ccc(OC)cc2)c2ccccc2)CC1	-77.4*
CN1CCN(C(=O)c2cccc(COc3cc(Cl)ccc3Cl)c2)CC1	-164.4*
O=C(COC(=O)c1c(F)cccc1Cl)NC1CCCC1	-77.8*
CCc1ccc(S(=O)(=O)/N=C2\C=C(Nc3ccc(O)cc3)C(=O)c3ccccc32)cc1	101.4
COc1ccc(Nc2oc(-c3ccc(F)cc3)nc2C#N)cc1	-232.6*
Nc1c(C(=O)c2ccco2)oc2ccccc12	-112.9*
O/N=C/c1ccccc1OCc1ccc(Cl)cc1	-98.0*
COC(=O)c1sccc1NC(=O)c1ccc2c(c1)OCO2	-91.4*
O=C(Nc1ccc(Cl)c(Cl)c1)c1ccncc1	-149.0*
COC(=O)c1cccc(NC(=O)Nc2ccc(Cl)cc2Cl)c1	-102.7*
Cc1cc(=O)[nH]c2n[nH]c(-c3ccccc3)c12	-63.4*
Brc1ccc(-c2noc(CCc3ccccc3)n2)cc1	-84.4*
CCOc1cc(/C=C2\COc3ccccc3C2=O)cc(Br)c1OCC(=O)N(C)C	-120.5*
CN1CCN(c2ccc(NC(=O)c3ccc([N+](=O)[O-])o3)cc2Cl)CC1	60.5
O=C(N/N=C/c1ccc([N+](=O)[O-])o1)c1cc(-c2cccc(Br)c2)nc2ccccc12	-82.6*
COc1ccc(C(=O)c2ccc(CC#N)s2)cc1	-150.2*
SMILES	aSyn 5UTR act
CCCc1c(C(=O)N/N=C/c2ccc(OC)c(OCc3ccccc3)c2)nnn1-c1nonc1N	-95.0*
c1cncc(Nc2nc(-c3cccs3)cs2)c1	-217.6*
Cc1ccc(N2C(=O)c3ccccc3NC2C(C)Cc2ccc3c(c2)OCO3)cc1 (stereo not drawn)	-67.7*
Cc1ccc(C(=O)N/C(N)=N/c2nc3ccccc3o2)cc1	-114.1*
CCOc1cccc2c1OC(c1cc(OC)c(OC)c(OC)c1)N1N=C(c3ccc(C)o3)CC21 (stereo not drawn)	-219.4*
O/N=C(/CCc1ccccc1)c1ccc2c(c1)OCCO2	-119.8*
COc1ccccc1Nc1nc(-c2cccc([N+](=O)[O-])c2)cs1	-77.2*
O=C(Nc1ccc(NC(=O)C2CC2)cc1)c1ccco1	-92.4*
CC(C)c1ccc(OCc2ccc(C(=O)N3CCCC3)o2)cc1	-144.1*
O=C(O)c1ccc(/C=N/Nc2cccc(C(F)(F)F)c2)cc1	-136.7*
COc1ccc(Cc2nc3ccc(C(=O)NC(C)C)cc3o2)cc1	-107.4*
CC(C)OC(=O)Nc1ccc2c(c1)N(C(=O)N1CCN(C)CC1)c1ccccc1CC2	-62.2*
CC(c1ccccc1)c1nnc(NC(=O)Nc2ccccc2F)s1 (stereo not drawn)	-95.2*
Cc1ccccc1CNC(=O)Nc1ccc(Cl)cc1	-110.2*
Cc1nnc(N/N=C\c2ccc(-c3ccccc3[N+](=O)[O-])o2)n1N	-75.0*
O=C(/C=C/c1ccccc1)NCc1ccco1	-72.2*
O=C(COc1ccc(F)cc1)N1CCC(c2ccccc2)C1 (stereo not drawn)	-134.3*
Cn1c(-c2ccc3c(c2)OCO3)cnc1NCc1ccccc1	-103.6*
Clc1c(-c2ccccc2)nc2ccccn12	-151.6*
C=CCN=c1scc(C)n1/N=C/c1ccc(O)c(O)c1	-156.0*
COc1ccc(/C=C/c2cc(C(F)(F)F)on2)cc1	-157.2*
COc1ccc(C2=C/C(=C\c3ccccc3OC(C)=O)C(=O)O2)cc1	-79.0*
COC(=O)c1ccc(NC(=O)Nc2ccccc2C)cc1	-106.6*
COc1ccc(C(=O)Cc2ccc3c(c2)OCO3)c(O)c1	-106.9*
CCN(CC)c1ccc(N=Cc2ccc([N+](=O)[O-])o2)cc1	-79.8*
SMILES	aSyn 5UTR act
O=C(Nc1ccc([N+](=O)[O-])cc1)c1cc(Cl)sc1Cl	-75.7*
CCOC(=O)c1ccc(NC(=O)c2cc3ccccc3o2)cc1	-151.9*
CCNc1ccccc(-c2ccc3ccccc3n2)c1=O	-186.4*
CC(C)C(=O)Nc1ccc(-c2csc(-c3ccccc3)n2)cc1	-205.1*
Cc1ccc(SCCSc2nc(C)cc(=O)[nH]2)cc1	-133.0*
O=C(Nc1ccc(N2CCCC2)c(Cl)c1)c1ccc(Br)o1	-177.0*
O=C(COc1ccc2c3c(c(=O)oc2c1)CCC3)N1CCCCC1	-81.7*
Cc1nc(SCC(=O)Nc2ccc3c(c2)OCO3)c(C#N)c2c1CCCC2	-139.6*
Cc1nc(-c2ccc(C(=O)Nc3ccc(F)cc3)cc2)cs1	-108.6*
O=C(Sc1cccc2cccnc12)c1ccccc1Br	-241.6*
CC[n+]1c(/C=C2\Sc3ccccc3N2C)ccc2cccc(C)c21	115.8
O=c1c2[nH]c3ccccc3c2nc2n1CCCS2	-75.3*
CC(=O)NC(CSC(CC(=O)c1ccco1)c1ccc(C)cc1)C(=O)O (stereo not drawn)	-89.5*
COc1ccccc1NC(=O)c1ccc([N+](=O)[O-])o1	-98.1*
COc1ccccc1-c1nnc(Sc2nc([N+](=O)[O-])nn2C)o1	-82.7*
O=C1CSC2=NCN(c3ccc4c(c3)OCO4)CN12	-146.8*
Cc1ccc(SC[C@H](c2ccccc2)N2CCN(C)CCC2=O)cc1	-137.6*
COc1cc(/C=N/NC(=O)c2ccoc2C)cc(OC)c1OC	-80.7*
Cc1csc2ncc(C(=O)NCCc3ccccc3)c(=O)n12	-134.2*
c1ccc(CSCc2nc3ccccc3[nH]2)cc1	-90.9*
O=c1c([N+](=O)[O-])c(N2CCOCC2)c2ccccc2n1Cc1ccccc1	46.4
O=C(CSC(=S)N1CCOCC1)c1cc2ccccc2oc1=O	-63.2*
O=C(NCCc1ccccc1)C1CCN(C(=O)Nc2ccccc2)CC1	-66.1*
Cc1cccc(NC(=O)c2ccccn2)c1C	-111.8*
Cc1ccc(C(C)C)c(OCC(=O)Nc2ccc3c(c2)nc(CCN2CCCCC2)n3C)c1	110.3
SMILES	aSyn 5UTR act
O=C1c2ccccc2C(Nc2ccc3c(c2)OCCO3)N1c1ccc(Cl)cn1 (stereo not drawn)	-75.9*
O=C(N/N=C/c1ccccc1Cl)c1ccc(F)cc1	-189.0*
Cc1ccc(NC(=O)c2cccc(Cl)c2)nc1	-75.5*
Cc1c(C(=O)NC2CCOC2)oc2c(F)cccc12 (stereo not drawn)	-147.6*
Cc1ccc(NC(=O)C(C)N=C2NS(=O)(=O)c3ccccc32)cc1F (stereo not drawn)	-95.7*
Oc1cccc(/C=N\Nc2nncc(-c3ccccc3)n2)c1	-210.2*
CCC(NC(=O)c1ccccc1NC(=O)c1ccc(OC)cc1)C(=O)N1CCCC1 (stereo not drawn)	-69.3*
CCC(C)(C)C1CCC(=NNC(=S)Nc2ccccc2)CC1 (stereo not drawn)	-124.3*
O=C(Cn1cc(SCc2ccc(Cl)cc2)c2ccccc21)N1CCOCC1	-89.8*
Cc1c(OCC(=O)Nc2cccnc2)ccc2c3c(c(=O)oc12)CCC3	57.7
COc1c2c(cc3oc(=O)c4c5ccc(O)cc5oc4c13)OC(C)(C)CC2	-198.8*
COCCCNC(=S)NNC(=S)Nc1ccccc1	-64.7*
FC(F)(F)c1ccc(Nc2nnnc3ccccc23)cc1	-139.6*
